PubChem BioAssay (NCI)
About 83,000 compounds went through this panel and 20% of them were active in at least one assay; those are over-represented in the sample as a whole.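 Compound tested at a single concentration for 48 hours in 96-well plates; a percent growth value below 10 was scored as active.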 Activity calls are given as the source filed them.

The compounds below were run on U251 CNS (assay: NCI-60 one-dose screen, 48 h (100 = growth as untreated, 0 = no growth, -100 = all killed)). Conditions: 10 µM unless noted.
Method: Growth inhibition of the U251 human tumor cell line is measured as a screen for anti-cancer activity. Cells are grown in 96 well plates and exposed to the test compound for 48 hours. Compounds are tested at a single concentration, which is 10^-5 M for most compounds. The reported endpoint is percent growth (GI% or GIPRCNT), where numbers from 0 - 100% represent growth inhibition, and numbers from -100% - 0 represent cell death. For example, a value of 40 represents 60% growth inhibition. A value of 0 means no net growth occurred over the course of the experiment. A value of -40 indicates 40% of cells at the beginning of the experiment died by the end of the experiment. A value of -100 means all cells are dead at the end of the experiment.
NCI-60 Human Tumor Cell Lines Screen was performed using the standard one-dose NCI protocol, which is described in more detail at https://dtp.cancer.gov/discovery_development/nci-60/default.htm.
Compounds with GIPRCNT values below 10 were considered active. Activity score was based on GIPRCNT using the following formula: […]
Score is 0 for GIPRCNT values of 100 or above, 50 for GIPRCNT values of 0, and 100 for GIPRCNT values of -100.

Compound	growth
Cc1cc(C)c(C(=O)c2cccs2)c(C)c1	97.5% (inactive)
NC(=O)NC1(C(=O)O)CCCC1	99.9% (inactive)
COC(=O)[C@H](Cc1cn(C)cn1)NC(=O)[C@H](Cc1ccccc1)NC(=O)Nc1cc(C(F)(F)F)cc(C(F)(F)F)c1	-95.6% [100 µM] (active)
COc1ccc([N+](=O)[O-])c(S(=O)(=O)c2ccc(Cl)cc2)n1	95.6% (inactive)
C=C1CCC2C3(C)COC(c4ccccc4)OC3CCC2(C)C1C/C=C1/C(=O)OCC1OC(C)=O (stereo not given)	71.2% (inactive)
C[C@@H]1C[C@@H]([C@@H](CC2CC(=O)NC(=O)C2)OC(=O)CC(=O)c2ccccc2)C(=O)[C@@H](C)C1	14.7% (inactive)
CCOC(=O)C1=CCC(n2cc(C)c(=O)[nH]c2=O)O1 (stereo not given)	98.8% (inactive)
c1ccc2nc(Cn3c[n+](Cc4ccc5ccccc5n4)c4ccccc43)ccc2c1	34% (inactive)
Cc1ccccc1NC(=O)NC(CC(N)=O)c1ccc2c(c1)nc(-c1cccc(Oc3ccc(C(C)(C)C)cc3)c1)n2CCCN1CCCCC1C (stereo not given)	-74.2% (active)
CC(=O)Nc1ccc(C(=O)COc2ccc(/C=C3\CCc4ccccc4C3=O)cc2)cc1	98.6% (inactive)
CC(=O)N1N=C(c2ccc(Nc3ccnc4cc(Cl)ccc34)cc2)CC1c1ccc(Cl)cc1 (stereo not given)	57.9% (inactive)
c1ccc(N2c3nc4ccccc4cc3Sc3cc4ccccc4nc32)nc1	85.7% (inactive)
CCC(C)C1NC(=O)C(CCNCS(=O)(=O)O)NC(=O)C(NC(=O)C(CCNCS(=O)(=O)O)NC(=O)C(NC(=O)C(CCNCS(=O)(=O)O)NC(=O)CCCCC(C)C)C(C)O)CCNC(=O)C(C(C)O)NC(=O)C(CCNCS(=O)(=O)O)NC(=O)C(CCNCS(=O)(=O)O)NC(=O)C(C(C)CC)NC1=O (stereo not given)	33.3% (inactive)
CC(C)Sc1nc(-c2ccc(Br)cc2)c(C#N)c(N2CCCCC2)n1	99.9% (inactive)
Cc1cc(C)c2c(N)c3cccc(C)c3nc2n1	17.4% (inactive)
COC(=O)Nc1ccc2ccc3c(NC(=O)OC)ccc4ccc1c2c43 (tested in a mixture with another compound)	41% (inactive)
O=C1OC2(c3ccccc31)c1ccccc1-c1ccccc12	63.6% (inactive)
O=C(COc1cccc(/C=C2\Cc3ccccc3C2=O)c1)c1ccc(Cl)cc1	125% (inactive)
CCCn1c(N)c(C(=O)CNc2ccc(I)cc2)c(=O)[nH]c1=O	28.8% (inactive)
O=C1NC(=O)/C(=C/c2ccc(Cl)cc2Cl)N1	102% (inactive)

Compound	growth
C/C(=C\CCc1ccsc1)CC/C=C(\C)CCCN1CCSCC1	88.5% (inactive)
COc1ccc(C(=O)COc2cccc(/C=C3\COc4ccc5ccccc5c4C3=O)c2)cc1	68.3% (inactive)
CC(=O)[C@H]1CC[C@H]2[C@@H]3C[C@H](C)C4=CC(=O)CC[C@]4(C)[C@H]3C(=O)C[C@]12C	98.2% (inactive)
OCc1n(Cc2ccc3ccccc3c2)cc[n+]1Cc1ccc2ccccc2c1	60% (inactive)
COc1cc(C2CC(C3C(=O)N(C)C(=O)N(C)C3=O)=NN2c2cc(Cl)cc(Cl)c2)cc(OC)c1OC (stereo not given)	92.5% (inactive)
CCN(CC)c1ccc(/C=C/C(=O)c2cccc(NS(C)(=O)=O)c2)cc1	41.6% (inactive)
CC(=O)N1N=C(c2ccc(Cl)cc2)CC1c1c(C)nn(-c2ccccc2)c1N(C)Cc1ccccc1 (stereo not given)	68.6% (inactive)
O=C(Nc1cccc(Cl)c1)Nc1cccc(Cl)c1	63.5% (inactive)
CC(=O)O[C@H]1CC[C@@]2(C)C(=CC[C@@H]3[C@@H]2CC[C@]2(C)C(c4cccnc4)=CC[C@@H]32)C1	53% (inactive)
O=C(Nc1nn2c(-c3cc(C(F)(F)F)cc(C(F)(F)F)c3)nnc2s1)C1CCCC1	4.37% (active)
COc1cc(/C=C\C(C)=N\Nc2ccccc2)ccc1O	90.5% (inactive)
c1ccc(-c2nc(Nc3nccnn3)c3ccccc3n2)cc1	92.9% (inactive)
O=c1[nH]c(SCc2ccccc2)nc2nc(Nc3ccc(NC(=S)Nc4ccccc4)cc3)nc(-c3ccc(O)cc3O)c12	85.3% (inactive)
COc1cnc2c(c1)C(=O)c1c-2n(CCCN2CCOCC2)c(=O)c2cc(F)ccc12	-27.7% (active)
N#CSCC1CC(O)(c2ccccc2)C(c2ccccc2)C(c2ccc(Cl)cc2)O1 (stereo not given)	-31.1% (active)
O=C1c2cccc(NCCN=Cc3ccccc3O)c2C(=O)c2c(NCCN=Cc3ccccc3O)cccc21	7.41% (active)
CCOC(=O)/C(=C/CC/C(C)=C/CC/C(C)=C/CCc1ccoc1)CC(=O)N1CCCCC1	66.6% (inactive)
COc1cc2c(cc1OC)C(CC1(O)CCCCC1)N(S(=O)(=O)c1ccc(C)cc1)CC2 (stereo not given)	34.1% [100 µM] (inactive)
CCOC(=O)CNC(=O)C1(NC(=O)CNC(=O)OCc2ccccc2)CCCC1	106% (inactive)
CCSc1nc(-c2ccco2)n2nc(-c3ccco3)cc2n1	96.8% (inactive)
